The supplement of paper PMC9177965
Values joined by “and” are separate entries in the source; they are usually repeats but may differ in a detail not shown here. Identical values can stand only once.

Columns and labels:
[1] = tested on: HT29 RNF43 G659fs (RNF43 659mut, CRISPR-edited); assay: cell viability activity relative to DMSO (negative = inhibition); higher = more viable cells (less growth inhibition); settings: 5 µM; 96 h
Description: (§1)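 Broad Repurposing Library primary screen at a single dose of 5 uM. HT29 sg-Ctrl and HT29 RNF43 G659fs CRISPR-edited isogenic cells were seeded at 2500 cells/well in 384-well plates in duplicate and treated for 96 h. Viability was read by CellTiter-Glo and reported as % activity relative to DMSO, with MG132 as the positive control (negative = growth inhibition).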

[2] = tested on: HT29 sg-Ctrl (RNF43 wildtype); assay: as above; settings: 5 µM; 96 h
Description: as §1

SMILES	cell viability activity [1]	cell viability activity [2]
CCN(CC)CCNc1ccc(CO)c2sc3ccccc3c(=O)c12	-23.1%	-27.7%
O=c1[nH]c(=O)n([C@H]2C[C@H](O)[C@@H](CO)O2)cc1F	-58.1% and -58.2%	-54.2% and -63.2%
CC(C)(C)c1ccc(C(=O)CCCN2CCC(OC(c3ccccc3)c3ccccc3)CC2)cc1	-79.7%	-92.1%
Nc1ncnc2c1c(-c1cnc3[nH]ccc3c1)nn2C1CCCC1	-84.8%	-78.7%
C[C@H]1O[C@@H](O[C@H]2[C@@H](O)C[C@H](O[C@H]3[C@@H](O)C[C@H](O[C@H]4CC[C@@]5(C)[C@H](CC[C@@H]6[C@@H]5CC[C@]5(C)[C@@H](C7=CC(=O)OC7)CC[C@]65O)C4)O[C@@H]3C)O[C@@H]2C)C[C@H](O)[C@@H]1O	-92.2%	-93.4%
Cc1cccc(Nc2nc(-c3ccncc3)cs2)c1	-85.7%	-55.8%
Cc1nc(=O)c2cc(CN(C)c3ccc(C(=O)N[C@@H](CCC(=O)O)C(=O)O)s3)ccc2[nH]1	-60.2%	-60.9%
CC(C)C[C@H](NC(=O)[C@@H](NC(=O)c1cccc(-c2ccccc2)n1)[C@@H](C)O)B(O)O	-95.1%	-95.4%
O=C(NNc1nc2cc(F)ccc2n2cccc12)c1cnccn1	-82.8%	-88.3%
CC1=C(C(=O)OC2CCCCC2)C(c2ccc([N+](=O)[O-])cc2)C2=C(CC(C)(C)CC2=O)N1 (stereo not given)	-27.1%	-15.6%
COc1cc2c(cc1OC)-c1cc3nc4ccccc4nc3n1C(C)(C)C2	-64.4%	-78.1%
c1ccc(CNc2nc(NCc3ccccc3)c3ccccc3n2)cc1	-22%	-41%
CO[C@H]1/C=C\C=C(/C)C(=O)NC2=CC(=O)C(NCCN(C)C)=C(C[C@@H](C)C[C@H](OC)[C@H](O)[C@@H](C)/C=C(\C)[C@@H]1OC(N)=O)C2=O	-93.9% and -91.4%	-92.1% and -90.4%
Cn1ncc(Cl)c1-c1cc(C(=O)N[C@H](CN)Cc2ccc(F)c(F)c2)oc1Cl	-70.4%	-61.1%
CCCCCCCC[N+](C)(C)Cc1ccccc1	-22.5%	-16.8%
CC(CN1c2ccccc2Sc2ccccc21)N(C)C (stereo not given)	-40.7%	-3.76%
COc1cc(NC(C)CCCN)c2ncccc2c1 (stereo not given)	-52.7%	-22.4%
c1cncc(CN2CCC(n3ncc4c(N5CCOCC5)nc(-c5ccc6[nH]ccc6c5)nc43)CC2)c1	-74.3%	-75.2%

SMILES	cell viability activity [1]	cell viability activity [2]
CNC(=O)CN1CCC(Oc2cc3c(Nc4cccc(Cl)c4F)ncnc3cc2OC)CC1	-41.9%	-24.1%
Cc1ccc(-n2nc(C(C)(C)C)cc2NC(=O)NCc2cc(F)ccc2Oc2ccc3c(cnn3CCO)c2)cc1	-36.7%	-42.9%
CN(C)Cc1ccc(S(=O)(=O)n2ccc(/C=C/C(=O)NO)c2)cc1	-72.5%	-64.6%
CN1CC[C@H](c2c(O)cc(O)c3c(=O)cc(-c4ccccc4Cl)oc23)[C@H](O)C1	-83.4%	-87.7%
CC1NC(=O)C(N)CNC(=O)C(C2CCN=C(N)N2)NC(=O)/C(=C\NC(N)=O)NC(=O)C(CNC(=O)CC(N)CCCN)NC1=O (stereo not given)	-29.5%	0.515%
CN(C)C(=O)CCSC(SCCC(=O)O)c1cccc(/C=C/c2ccc3ccc(Cl)cc3n2)c1 (stereo not given)	-22.6%	5.04%
CNC(=O)c1cccc(-c2ccc3c(N4CCOC[C@@H]4C)nc(N4CCOC[C@@H]4C)nc3n2)c1	-62.5%	-42.8%
CC(C)N1CCN(c2ccc(OC[C@@H]3CO[C@@](Cn4cncn4)(c4ccc(Cl)cc4Cl)O3)cc2)CC1	-68%	-76%
c1ccc2c(-c3cnn4cc(-c5ccc(N6CCNCC6)cc5)cnc34)ccnc2c1	-95.2%	-95.7%
CCN(CC)CCNC(=O)c1c(C)[nH]c(/C=C2\C(=O)Nc3ccc(F)cc32)c1C	-99.7%	-99.2%
Cc1c(C(=O)Nc2ccc(N3CCC(N4CCOCC4)CC3)c(C#N)c2)cnn1-c1ccc(Cl)cc1	-36.4%	-33.4%
CNCCC=C1c2ccccc2CCc2ccccc21	-70.1%	-77.1%
CN(C)CCCCC(=O)Nc1ccc(NC(=S)NC(=O)c2ccc(C(C)(C)C)cc2)cc1	-85.9%	-91.9%
CCn1c2ccccc2c2cc(Nc3ccnc(NCCCN4CCOCC4)n3)ccc21	-79.7%	-84.9%
CN1CCN(c2ccc3nc(-c4c(N)c5c(F)cccc5[nH]c4=O)[nH]c3c2)CC1	-60.6%	-77.6%
NC(=O)Nc1cc(-c2cccc(F)c2)sc1C(=O)N[C@H]1CCCNC1	-79.6%	-32.6%
CN1CCC[C@@H]1Cc1c[nH]c2ccc(CCS(=O)(=O)c3ccccc3)cc12	-25.1%	-27.2%
